In ChEMBL document CHEMBL4513216, “Probing the Open Global Health Chemical Diversity Library for Multistage-Active Starting Points for Next-Generation Antimalarials” (ACS Infect Dis, 2020):
Out of some 69,000 compounds screened, about 8,600 (12%) showed an effect of 50% or more. The sample as a whole holds a higher share of strong results than the screen did.

Each compound was assayed on Plasmodium berghei (assay: Screen against P. berghei liver stage (PbLuc), transformed with Luciferase, at 10uM). Details: tested at 10 uM.
Type: functional, HepG2

Structure (SMILES) | INHIBITION [%]
CC(=O)c1cc(Br)cc(F)c1OCC(=O)NC(C)C | 56.9
CCc1[nH]ncc1C(=O)N1CCOC(c2nc(C)n[nH]2)C1 (stereo not given) | 25.6
CCN1CC2(CCNCC2)COc2ccccc2S1(=O)=O | -0.79
CCC1CN(CC(=O)NC(C)C)CCO1 (stereo not given) | -8.22
CCc1n[nH]c(C2CN(C(=O)c3nc(C)ncc3Cl)CCO2)n1 (stereo not given) | 37.5
O=C(CCCc1nnc(-c2ccccc2)o1)N1CCC1 | 28.8
Cc1ccc(CN2CCc3onc(C(=O)NC(C)C)c3C2)o1 | 45.4
CN(Cc1ccc([S+](C)[O-])cc1)c1ccc(Br)cn1 (stereo not given) | 43.7
CCC1=N[C@@]2(CC[C@@H]3CN(C(=O)NCc4ccccc4C)C[C@@H]32)C(=O)N1 | 70.7
CC(C)N1CCOCC2(CN(Cc3nccs3)CCO2)C1 (stereo not given) | 10.3
CC(C)c1noc(C(C)N2CCN(Cc3nnc(C4CC4)o3)CC2)n1 (stereo not given) | 0.914
CCN(CC1CN(Cc2ccn(C(C)C)n2)CCO1)c1cccnn1 (stereo not given) | 54.3
CC(C)N1[C@@H](C(=O)NCC2CC2)C[C@@H]2CN(Cc3ccco3)C[C@@H]21 | -11
Cc1ccsc1C(O)CNC(=O)Cc1ccc(S(=O)(=O)C(C)C)cc1 (stereo not given) | 25.3
CCn1ccc2ccc(CN3CCCC3c3nc(C(C)C)no3)cc21 (stereo not given) | 61.2
O=C1C[C@H]2[C@@H](CCN2C(=O)c2ccc[nH]2)N1CCN1CCCC1 | 47.9
Cc1cnc(C(=O)N2C[C@@H]3CC[C@H]2CN(Cc2cscn2)C3)[nH]1 | 42.1
c1ccc(-c2nnc3sc(CCN4CCCCCC4)nn23)cc1 | 30.8
CCC(CO)N(Cc1cccc(-n2cccn2)c1)Cc1cccs1 (stereo not given) | 53.2
O=C(NCCOc1ccc2c(c1)OCO2)N1CCCC(CO)C1 (stereo not given) | -27.8
Cc1cccc(C(=O)NCCCN2CCc3ccccc3C2)c1C | 21.5
CCCc1cc(N2CCC(NC3CCOCC3)CC2)nc(C)n1 | 22.1
CN1CCN(C(=O)NC2CC2)Cc2cccnc21 | 0.547
Cc1csc(C(=O)N2CCC(O)(CN3CCc4ccccc4C3)C2)c1 (stereo not given) | 76.8
NC(=O)C1CCCN1Cc1cccc(NC(=O)c2cccs2)c1 (stereo not given) | -8.22
